± gives the standard deviation.
Experiments:
[1] = test system: MILI (PIWIL2) piRISC loaded with piRNA #1 (26 nt); experiment: pre-steady-state target cleavage rate (min^-1); guide: piRNA #1 5'p-UGAGGUAGUAGGUUGUAUAGUAUCCA; higher = faster piRNA-guided slicing of the target; settings: auxiliary factor: 500 nM mouse GTSF1
Summary of the method: (§1)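 Cleave-'n-Seq used a transcribed, DNA-blocked target RNA library at 0.1 nM and active affinity-purified piRISC with one synthetic guide at 1 nM, with or without 500 nM GTSF1 partner protein, in HEPES–potassium acetate buffer at 33 °C for 0–8 or 0–960 min. Uncleaved targets were sequenced and normalised to depth and to weakly complementary targets, and three trials were pooled with k3 capped at 0.0001 min^-1. The pre-steady-state cleavage rate was estimated by a burst-and-steady-state fit.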

[2] = test system: EfPiwi piRISC loaded with piRNA #1 (26 nt); experiment: pre-steady-state target cleavage rate (min^-1); auxiliary factor: 500 nM Ephydatia muelleri Gtsf1; guide: piRNA #1 5'p-UGAGGUAGUAGGUUGUAUAGUAUCCA; MIWI and MILI are mouse PIWI proteins and EfPiwi is from a freshwater sponge; tags in brackets are library labels; higher = faster piRNA-guided slicing of the target
Summary of the method: as §1

| Sequence | pre-steady-state target cleavage rate [1] | pre-steady-state target cleavage rate [2] |
| --- | --- | --- |
| GGAGAGGAUACUAUACAACCUACUACCGCA | 0.0764 ± 0.015 | 0.00593 ± 0.0021 |
| GGAGAGGAAACAAUACAACCUACUACCUCA | 0.186 ± 0.018 | 0.00675 ± 0.004 |
| GGAGAGGAUACUAUUCAACCUACUACCACA | 0.169 ± 0.017 | 0.00331 ± 0.0019 |
| GGAGACCAUAUUAUACAACCUACUACCUCA | 0.188 ± 0.015 | 0.116 ± 0.036 |
| GGAGACCAUACUAUACCACCUACUACCUCA | 0.157 ± 0.013 | 0.00807 ± 0.004 |
| GGAGACCUUACUAUACAACGUACUUCCUCA | 0.0242 ± 0.0053 | 0.00315 ± 0.0021 |
| GGAGUGGAUACUACACAACCUACUACCUCA | 0.175 ± 0.011 | 0.082 ± 0.029 |
| GGAGACCUAUCUAUACUACCUACUACCUCA | 0.0815 ± 0.01 | 0.00437 ± 0.0031 |
| GGAGACCUAUCUAUACAACCUACUACCUUCA | 0.139 ± 0.017 | 0.0604 ± 0.023 |
| GGAGUGGAUACAAUACAACCUAGUACCUCA | 0.0718 ± 0.013 | 0.00305 ± 0.0021 |
| GGAGAGGAUACUUUACAACCUACUUCCUCA | 0.00524 ± 0.0027 | 0.00239 ± 0.0024 |
| GGAGACCUUACUAUACAACCUACUUCCUCA | 0.0805 ± 0.016 | 0.0038 ± 0.0028 |
| GGAGACCAUACAAUACUACCUACUACCUCA | 0.158 ± 0.019 | 0.00374 ± 0.0037 |
| GGAGAGGUUUCUAUACAACCUACUACCUCA | 0.14 ± 0.013 | 0.00427 ± 0.004 |
| GGAGUGGAUACUAUACAACCUACUACCGCA | 0.0694 ± 0.0095 | 0.00573 ± 0.002 |
| GGAGUGGAAUACUAUACAACCUACUACCUCA | 0.165 ± 0.0081 | 0.122 ± 0.045 |
| GGAGAGGAAAGUAUACAACCUACUACCUCA | 0.0417 ± 0.0061 | 0.00774 ± 0.0044 |
| GGAGUGGAUACUAUACAACCUACUAACUCA | 0.018 ± 0.005 | 0.00991 ± 0.0043 |
| GGAGUGGAAACUAUACAACCUACUACGUCA | 0.0633 ± 0.012 | 0.00326 ± 0.0026 |
| GGAGACCUUACUAUACAACCUACUAGGAGA [g6:g22:cont:t1A] | 0.00747 ± 0.0032 | 0.00279 ± 0.0024 |
| GGAGACGGAUACUAUACAACCUACUACCUCA | 0.234 ± 0.018 | 0.221 ± 0.062 |
| GGAGAGGAUACUAUAGAACCUACUAGCUCA | 0.00752 ± 0.0035 | 0.00254 ± 0.0018 |

| Sequence | pre-steady-state target cleavage rate [1] | pre-steady-state target cleavage rate [2] |
| --- | --- | --- |
| GGAGAGGAUACUAUACAACCAACUACCACA | 0.0058 ± 0.0018 | 0.00388 ± 0.0019 |
| GGAGAGGAUACUAUACAACCUACUACCCUCA | 0.11 ± 0.017 | 0.00508 ± 0.0022 |
| GGAGUGGAUACUAAACAACCUACAACCUCA | 0.0728 ± 0.009 | 0.00162 ± 0.0015 |
| GGAGAGGUUACAAUACAACCUACUACCUCA | 0.181 ± 0.014 | 0.00504 ± 0.0035 |
| GGAGACCUUACUAUACAACCUACUACUUCA | 0.116 ± 0.016 | 0.0046 ± 0.003 |
| GGAGAGGAUCCUAUACAACCUACUACCUCA | 0.164 ± 0.025 | 0.0886 ± 0.046 |
| GGAGAGGAUACUAUACAUCCUUCUACCUCA | 0.0216 ± 0.0041 | 0.00362 ± 0.0026 |
| GGAGACCAUUCUAUACAACCUACUACGUCA | 0.0404 ± 0.0088 | 0.0027 ± 0.0025 |
| GGAGUGGAUACUAUACAGCCUACUACCUCA | 0.147 ± 0.0093 | 0.216 ± 0.073 |
| GGAGUGCAUACUAUACAAGCUACUACCUCA | 0.213 ± 0.014 | 0.00482 ± 0.002 |
| GGAGACCAAACUAUACAACCUACUUCCUCA | 0.0841 ± 0.035 | 0.00317 ± 0.0029 |
| GGAGUGGAUACUAUACAACCUACGUACCUCA | 0.118 ± 0.014 | 0.00401 ± 0.0015 |
| GGAGAGGAUACAAUACAACCUACUUCCUCA | 0.0281 ± 0.0083 | 0.00257 ± 0.002 |
| GGAGUGGAUACUAUUCAACCUACUACCUGA | 0.0817 ± 0.011 | 0.00324 ± 0.0019 |
| GGAGACCUAUCAAUACAACCUACUACCUCA | 0.0355 ± 0.0083 | 0.00612 ± 0.0034 |
| GGAGUGGAUACUUUACAACCUUCUACCUCA | 0.0065 ± 0.0017 | 0.00301 ± 0.0026 |
| GGAGAGGAAUACUAUACAACCUACUACCUCA | 0.172 ± 0.0098 | 0.0974 ± 0.034 |
| GGAGACCUUUCAAUACAACCUACUACCUCA | 0.0649 ± 0.017 | 0.00501 ± 0.0042 |
| GGAGACGAUACAUACAACCUACUACCUCA | 0.158 ± 0.019 | 0.00551 ± 0.0028 |
| GGAGACGAUACUAUACUACCUUCUACCUCA | 0.025 ± 0.0053 | 0.00418 ± 0.0025 |
| GGAGAGGAUCACUAUACAACCUACUACCUCA | 0.086 ± 0.019 | 0.00867 ± 0.0051 |
| GGAGACCUUGCUAUACAACCUACUACCUCA | 0.114 ± 0.022 | 0.00436 ± 0.004 |

| Sequence | pre-steady-state target cleavage rate [1] | pre-steady-state target cleavage rate [2] |
| --- | --- | --- |
| GGAGACCAUACUAUACAAUCUACUACCUCA | 0.146 ± 0.013 | 0.00847 ± 0.004 |
| GGAGUGGAUACUAUACUACCUUCUACCUCA | 0.0207 ± 0.0034 | 0.00331 ± 0.0022 |
| GGAGACCAAACUAUACAACCUAGUACCUCA | 0.0169 ± 0.0096 | 0.00518 ± 0.0029 |
| GGAGUGGAUACUAUACAAACUACUACCUCA | 0.195 ± 0.015 | 0.0127 ± 0.0051 |
| GGAGACCUAAGUAAACAACCUACUACCUCA | 0.0128 ± 0.0033 | 0.00575 ± 0.004 |
| GGAGACCAUACUAUACAACCUACUACUUCA | 0.189 ± 0.019 | 0.00607 ± 0.0024 |
| GGAGACCAUACUAUAGAACCUACUACCUCA | 0.116 ± 0.016 | 0.00367 ± 0.0017 |
| GGAGACCUAACUAUACAACCUACUACCUCG [g2:g21:cont:t1G] | 0.189 ± 0.035 | 0.0178 ± 0.0076 |
| GGAGACGAUACUAUAGAUCCUACUACCUCA | 0.224 ± 0.013 | 0.00498 ± 0.0016 |
| GGAGACCUUACUUAUACAACCUACUACCUCA | 0.0994 ± 0.014 | 0.00736 ± 0.0041 |
| GGAGAGGAUACUAUACAACCUACUACCUGA | 0.0731 ± 0.011 | 0.00647 ± 0.0028 |
| GGAGACGAUACUAUACAACGUACUACGUCA | 0.00557 ± 0.0029 | 0.00379 ± 0.0014 |
| GGAGACGAUACUAUACAACCUACUACACUCA | 0.202 ± 0.03 | 0.00494 ± 0.0019 |
| GGAGUGGAUACUAUUCAACCUUCUACCUCA | 0.00907 ± 0.0019 | 0.00433 ± 0.0025 |
| GGAGUGGAUACUAUACAUGGUACUACCUCA | 0.00713 ± 0.0016 | 0.00303 ± 0.0028 |
| GGAGUCGAUACUAUACUACCUACUACCUCA | 0.19 ± 0.012 | 0.00591 ± 0.0029 |
| GGAGACGAUUCUAUACAACGUACUACCUCA | 0.0237 ± 0.0031 | 0.00356 ± 0.0021 |
| GGAGAGGAUACUAUACAACCUAUUACCUCA | 0.174 ± 0.018 | 0.153 ± 0.056 |
| GGAGUGGAUACUAUACAUGCUACUACCUCA | 0.109 ± 0.0081 | 0.00896 ± 0.0037 |
| GGAGAGGAUAGUAUACUACCUACUACCUCA | 0.0295 ± 0.0076 | 0.00274 ± 0.0027 |
| GGAGUGGAUACUAUAGAACCUACUAGCUCA | 0.00733 ± 0.0025 | 0.00232 ± 0.0015 |
| GGAGAGGUUACUUUACAACCUACUACCUCA | 0.175 ± 0.01 | 0.00375 ± 0.0031 |

From the supplement of paper PMC10338343
